LmPK inhibitor = blocks Leishmania mexicana pyruvate kinase activity; Q27686; purified LmPK, Kinase-Glo ATP luminescence, 1 h; Potency, µM (series often up to 57.5 µM), inactives show at the top dose activity change, negative = inhibition, actives largely listed as inhibitors; actives 0.37% (n = 290,000); note: potency is the fitted concentration of half-maximal effect; % is set by controls: 0 for no effect and ±100 for the full control effect
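In 50 mM imidazole pH 7.2 with 7 mM MgCl2, LmPK (0.1 nM) turned over PEP (0.5 mM) and ADP (0.1 mM) for 1 h at room temperature. Luciferase read-out of ATP.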
Giardia FBPA inh = inhibitors of Giardia lamblia fructose-1,6-bisphosphate aldolase | A8B2U2 | purified Giardia FBPA | Potency, µM (series often up to 59.6 µM), for inactives: at the top dose activity, negative = inhibition, actives largely listed as inhibitors | actives 0.71% (n = 290,000); note: potency is the fitted concentration of half-maximal effect; % is set by controls: 0 for no effect and ±100 for the full control effect; nearly all actives have a fitted effect of over 55% in size
Target sequence (A8B2U2 whole entry, looked up): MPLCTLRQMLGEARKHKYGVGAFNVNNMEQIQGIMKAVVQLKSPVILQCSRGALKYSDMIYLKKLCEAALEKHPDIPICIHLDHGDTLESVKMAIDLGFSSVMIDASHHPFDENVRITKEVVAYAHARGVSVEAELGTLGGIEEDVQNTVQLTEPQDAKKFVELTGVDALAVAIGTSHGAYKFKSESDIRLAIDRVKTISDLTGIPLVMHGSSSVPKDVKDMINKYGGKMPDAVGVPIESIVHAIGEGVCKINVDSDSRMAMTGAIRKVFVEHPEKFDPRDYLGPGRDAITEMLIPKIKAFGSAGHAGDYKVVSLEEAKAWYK
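40 nM FBPA preincubated 10 min at RT with compound (up to 57.5 uM final), then substrate plus GAPDH/TPI/NAD/arsenate coupling and diaphorase/resazurin added. Fluorescence read after 20 min at RT, 525/598 nm.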
TbPYK inhibitor = T. brucei pyruvate kinase inhibition; Q57TT1; TbPYK enzyme, Kinase-Glo Plus ATP luminescence, 45 min; Potency, µM (highest dose often 76.8 µM), inactives show top-dose activity, negative = inhibition, actives largely listed as inhibitors; actives 0.12% (n = 410,000); AID 624173; note: potency is the fitted concentration of half-maximal effect; % is set by controls: 0 for no effect and ±100 for the full control effect; nearly all actives have a fitted effect of over 50% in size
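T. brucei PYK with substrate was exposed to pin-transferred compounds across a concentration series, then started with 130 uM ADP (final). After 45 min at room temperature, Kinase-Glo Plus luminescence was read, normalized and curve-fitted.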
RE007 growth inh = less growth of the S. pombe RE007 Vpr strain; actives 0.21% (n = 360,000); Potency, µM (titrated, usually from 92.2 µM), for inactives: top-dose activity change, negative = less growth, hits mostly inhibitors; S. pombe RE007 Vpr strain, BacTiter-Glo ATP luminescence, 24 h; AID 651644; active = well fitted falling curve with a large enough effect; inconclusive = small, poorly fitted or top-dose-only effect; inactive = no such curve, though single readings can be large or run the other way; note: potency is the fitted concentration of half-maximal effect; % is set by controls: 0 for no effect and ±100 for the full control effect; nearly all actives have a fitted effect of over 50% in size
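Fission yeast RE007 carrying one integrated HIV-1 vpr copy, seeded at OD 0.01 in PMG+AL medium with 23 nL pinned compound. Grown 24 h at 30 degrees; viability read by BacTiter-Glo luminescence after 5 min.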
Cycloheximide cs = counter-screen hit for Shiga toxin inhibitors, cycloheximide; cell reporter, cycloheximide protein synthesis inhibition counterscreen; max response, %; actives 12% (n = 300,000); in the data active = max response mostly above about 13%, no sharp cut-off; inactive = mostly below about 14%; note: read at 38.3 µM for the half of the compounds with a filed dose; 0% is about no effect
Shiga inhibitor = blocks Shiga toxin action in Vero cells. Vero cells, Shiga toxin protein synthesis inhibition reporter. inhibition, % at 38.7 µM. actives 9.2% (n = 290,000). AID 2315; in the data active = inhibition mostly above about 28%, no sharp cut-off; inactive = mostly below about 43%; note: 0% is about no effect
Starred values were filed as active, the others as inactive; ? = inconclusive; / = no result given; + = active, no number; [ ] = another dose, or the depositor's remark. The entries come from a sample that favours hits as a whole. Unless noted, calls come from the whole dose curve; as a rule, active = well fitted curve in the direction sought with a large enough effect; inconclusive = small, poorly fitted or top-dose-only effect, or another doubt; inactive = no such curve, though single readings can be large; an effect the other way counts as inactive or inconclusive.

SMILES	LmPK inhibitor	Giardia FBPA inh	TbPYK inhibitor	RE007 growth inh	Cycloheximide cs	Shiga inhibitor
COc1cccc(/C=N/NC(=O)Cn2nc(C)c([N+](=O)[O-])c2C)c1O	3%	-29%	4%	-12%	-2	-3
CCc1ccccc1NC(=O)c1nnn(CC(=O)Nc2c(C)cc(C)cc2C)c1N	/	/	0%	/	/	/
CCOc1ccc(N2C(=O)CCC2=O)cc1	2%	1%	1%	5%	-1	-3
O=C(c1ccccc1)C1C(=O)c2ccccc2C1=O	-1%	-2%	0%	?	1	-7
COc1ccc(-c2noc(N3CCC(C(=O)NCCCN4CCCCC4)CC3)n2)cc1	-5%	-12%	-1%	-2%	3	20*
S=C(Nc1ccc(Cl)cc1)N1CCN(Cc2ccccc2)CC1	-1%	5%	-6%	-13%	-1	-19
C/C(CCc1ccco1)=N\NC(=O)CNc1cccc2ccccc12	13%[11.5 µM]	20µM*	4%	5%	6	12
c1ccc(-c2ccc(-c3cn4c(n3)CCC4)cc2)cc1	-30%	-6%	-9%	?	37*	58*
Cn1c(CCN2CCN(c3ccccc3)CC2)nc2cc(NC(=O)c3ccco3)ccc21	7%	0%	-4%	-2%	-1	20
O=C(CN1C(=O)c2ccccc2C1=O)NCCc1c[nH]c2ccccc12	-6%	-2%	-1%	-12%	-5	-8
COc1ccccc1N1CCN(C(c2cc3ccc(C)cc3[nH]c2=O)c2nnnn2C2CCCC2)CC1 (centres undefined)	5%	28µM*	-3%	18%	-3	4
COC(=O)[C@H](CCSC)NC(=O)C/C=C\[C@@H](C)[C@@H](CO)OC	/	-1%[12.9 µM]	/	/	/	/
COC(=O)C1(Cc2ccccc2)C=C2C(=C(C(C)C)C(=O)C2C)CN1 (centres undefined)	/	-26%	/	/	/	/
O=C(O)c1cc(-c2ccccc2)nn1Cc1ccccc1	/	/	1%	/	/	/
C/C(Cn1ncc(N2CCOCC2)c(Cl)c1=O)=N\O	1%	13%	-9%	14%	-2	6
Cc1sc2ncn(CC(=O)N3CCN(c4ccccc4)CC3)c(=O)c2c1S(=O)(=O)N1CCN(c2ncccn2)CC1	/	/	-10%	/	/	/
CC(=O)c1ccc(OCCCC(=O)NCCc2ccccc2)cc1	2%	/	3%	-8%	31*	51
COc1cccc(/C=N/NC(=O)C(=O)N2CCCC2)c1O	-13%	17%	-1%	-5%	61*	+
COc1ccc(NC(=O)N2CCc3ccccc3C2)c(OC)c1	-1%	2%	-9%	15%	16*	36*
CC(NC(=O)C1=Cc2ccccc2OC1)c1ccccc1 (centres undefined)	/	/	-2%	/	/	/
CN(C)c1ccc(NC(=O)c2cccc(N3C(=O)CCC3=O)c2)cc1	2%	-1%	1%	-1%	21*	37
O=C(NC(=S)N1CCN(c2ccccn2)CC1)c1ccco1	-1%	?	-8%	0%	18*	36
O=C(/C=C/c1ccccc1[N+](=O)[O-])NCc1ccccc1Cl	-5%	-2%	2%	1%	50*	60
COc1ccccc1C/C(N)=N/OC(=O)/C=C/c1ccccc1	0%	0%	0%	1%	22*	53*
CN(C)c1ccc(/C=C2/C(=O)Nc3ccccc32)cc1	/	-15%	/	/	/	/
SMILES	LmPK inhibitor	Giardia FBPA inh	TbPYK inhibitor	RE007 growth inh	Cycloheximide cs	Shiga inhibitor
CN(C)c1ccc(/C=N/NC(=O)C2CC2c2ccccc2)cc1 (centres undefined)	6%	-3%	-2%	6%	11	6
COc1ccc2c(C)c(CCC(=O)NCCc3ccc(Cl)cc3)c(=O)oc2c1	/	/	-1%	/	/	/
COc1cc(C(=O)NC(=S)Nc2ccc(NC(=O)c3ccco3)cc2)cc(OC)c1OC	-5%	?	-11%	11%	3	-2
CCc1ccc(-n2c(=O)c3c4c(sc3n(CC(=O)c3ccc(Br)cc3)c2=O)CCC4)cc1	/	/	4%	/	/	/
Cc1cc2ncn(/N=C/c3ccc([N+](=O)[O-])s3)c2cc1C	2%	-9%	-2%	13%	4	-10
O=C1C2C3C=CC(CO)(O3)C2C(=O)N1c1ccccc1-c1ccccc1 (centres undefined)	18µM*	-20%	?	13µM*	-5	-1
Cc1nc(NC(=O)CN2CCOCC2)sc1-c1ccccc1	0%	0%	-9%	0%	26*	77
CCOC(=O)c1cc(-c2ccccc2)n(CCC(=O)NCCc2ccc(C)cc2)c1C	/	/	5%	/	/	/
COc1ccc(/C=N/Nc2nc3ccccc3[nH]2)c(OC)c1OC	-2%	0%	-1%	-7%	41*	141*
O=C(O)c1sccc1OCc1ccccc1	-3%	11%	8%	0%	-4	7
CCN(C(=O)Cc1cccs1)c1nnc(-c2cccnc2)s1	2%	-2%	-4%	-10%	28*	48*
CCC1C(=O)CC2CCN3C(=O)CCC1C23 (centres undefined)	/	4%	/	/	-5	14
COc1ccccc1OCCCCOc1ccccc1F	1%	-5%	-7%	-7%	34*	75
COc1ccc(CNc2ncncc2-c2cccc(NS(C)(=O)=O)c2)c(OC)c1	/	0%	/	/	/	/
COc1ccc(-c2nnc(SCC(=O)c3cccs3)o2)cc1	-15%	5%	-10%	11%	29*	95*
Cc1ccc(-c2nc(N)s[n+]2-c2ccccc2)cc1	32µM*	?	?	3%	81*	91*
COCCCNC(=O)C1CCN(Cc2cc3ccccc3n2Cc2cccc(Cl)c2)CC1	/	/	3%	/	/	/
O=C(CN1CCC(c2nc3ccccc3s2)CC1)NCc1cccs1	-9%	1%	2%	-4%	26*	33*
